Compound activity as filed in PubChem.
MmCpn inh = inhibitors of Methanococcus maripaludis chaperonin TRiC (MmCpn) | AID 504842 | purified Mm-Cpn ATPase, ADP Transcreener TR-FRET | Potency, µM (titrated, usually from 76.9 µM), for the others: top-dose activity, negative = inhibition, actives largely listed as inhibitors | 0.031% of 330,000 active; active means well fitted inhibition curve with a large enough effect; inconclusive means small, poorly fitted or top-dose-only effect; further: potency means the concentration at half of the fitted maximal effect; on the % scale 0 is the no-effect control and ±100 the full control effect; nearly all actives have a fitted effect of over 80% in size
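Compound-treated chaperonin, 25 nM final, turns over 10 uM ATP at 37°C for 30 min following a 10 min preincubation; ADP generated competes with ADP-d2 for Eu-cryptate antibody, lowering FRET.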
Rango-impB inh = inhibitors of Rango-importin beta complex formation | Potency, µM (doses to about 92.2 µM), for the others: at the top dose inhibition of complex formation | 0.031% of 340,000 active | Rango CFP/YFP FRET sensor + importin beta, 45 min;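 further: potency means the concentration at half of the fitted maximal effect; 0% = DMSO wells and 100% = buffer wells lacking importin beta; nearly all actives have a fitted effect of over 15% in size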
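Inhibition scored from the CFP 486 nm/YFP 530 nm FRET ratio 45 min after adding 0.125 microM importin beta to 50 nM Rango biosensor preincubated 5 min with compound (room temperature, PBS with DTT, Tween-20, BSA). No-importin wells as positive control.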
D3 ag = activates the human D3 dopamine receptor; P35462; D3R DiscoveRx beta-arrestin cells, luminescence, 90 min; max activation, %; 0.58% of 410,000 active; AID 652048; in the data active means max activation above about 30%; further: 0% is about no effect
Target sequence (P35462 whole entry, looked up): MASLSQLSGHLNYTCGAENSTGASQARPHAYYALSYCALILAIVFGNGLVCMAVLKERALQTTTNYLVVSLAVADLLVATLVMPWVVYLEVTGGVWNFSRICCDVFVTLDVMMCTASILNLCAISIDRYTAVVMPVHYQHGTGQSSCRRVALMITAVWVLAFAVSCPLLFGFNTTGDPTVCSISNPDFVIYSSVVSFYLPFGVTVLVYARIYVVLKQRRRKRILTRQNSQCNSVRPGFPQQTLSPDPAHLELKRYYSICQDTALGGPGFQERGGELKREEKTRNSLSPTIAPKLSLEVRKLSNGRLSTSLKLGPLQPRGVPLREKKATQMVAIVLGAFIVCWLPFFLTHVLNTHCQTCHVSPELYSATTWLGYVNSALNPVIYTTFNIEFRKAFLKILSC
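Agonist-mode cell screen: cells plated at 1500/well and incubated overnight at 37 °C, then exposed to library compounds for 90 min at 37 °C. Detection reagent was added for 30–60 min at room temperature, and luminescence was read.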
Rango release inh = inhibitors of RanGTP-induced Rango-importin beta complex dissociation; 0.071% of 340,000 active; O95149+P62826; Biochemical FRET Rango-importin beta, RanGTP-induced dissociation; Potency, µM (doses to about 46.1 µM), without a hit: at the highest dose activity change, negative = inhibition; further: potency means the concentration at half of the fitted maximal effect; % of control where 0% means no effect; nearly all actives have a fitted effect of over 45% in size
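Compounds sat 5 min at room temperature with 0.1 uM Rango biosensor plus 0.25 uM importin beta, then FRET pre-read. RanGTP-RCC1 (0.6 uM Ran, 2mM GTP, 0.2 uM RCC1) added for 45 min, and the CFP/YFP post-read measured blocked complex dissociation.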
TSG101-PTAP inh = blocks PTAP/TSG101 interaction to inhibit HIV-1 budding; Q99816; Fluorescence polarization, FITC-PTAP peptide / Tsg101 binding; Potency, µM (series often up to 115 µM), inactives show at the highest dose activity change, negative = inhibition, actives largely listed as inhibitors; 340,000 tested, under 10 active; AID 493005; active means well fitted inhibition curve with a large enough effect in the main read-out, with a control signal flat, not every such curve was filed as active; inconclusive means small, poorly fitted or top-dose-only effect, or effect the other way, or a change in a side signal; inactive means no such curve, though single readings can be large or run the other way; further: potency means the concentration at half of the fitted maximal effect; % of control where 0% means no effect
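Fluorescence polarization binding of Tsg101 binding domain (10 uM final) to FITC-labeled PTAP peptide (50 nM final) in HEPES pH 7.5 buffer with NaCl, Tween 20, EDTA, TCEP. Compounds added before peptide; binding 20 min at RT.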
DRD3 antagonist = D3 dopamine receptor (human) antagonism; D3R cells, DiscoveRx beta-arrestin luminescence, antagonist mode; active compounds read low; max response, negative = inhibition, %; 2.5% of 360,000 active; in the data active means max response below about -50%; inconclusive means no clear call, values can overlap the other calls; further: on the % scale 0 is the no-effect control and ±100 the full control effect
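Cells expressing the human receptor were seeded at 1500 cells/well, incubated overnight at 37 degrees C in 5% CO2, then exposed to library compounds with dopamine controls for 90 minutes at 37 degrees C before luminescent detection.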
* marks the source's active call; other numbers are inactive results; ? = inconclusive; / = no result given. The list is not random: actives were taken first. Their share in the collection is about 2.9%. Unless noted, the call rests on the fitted dose curve.

SMILES	MmCpn inh	Rango-impB inh	D3 ag	Rango release inh	TSG101-PTAP inh	DRD3 antagonist
Cc1cc(OCC(=O)N2CCOCC2)c(C(C)C)cc1Cl	1%	1%	-10	8%	-4%	-77*
COc1ccc2c(c1OC)CN1CCc3cc4c(cc3[C@@H]1[C@@H]2O)OCO4	-1%	2%	-99	-6%	-8%	-117*
C=C(C)COc1cc2oc(=O)c(CC(=O)N3C[C@H]4C[C@@H](C3)c3cccc(=O)n3C4)c(C)c2cc1Cl	2%	?	33*	?	-1%	-21
COc1ccc(OC)c(NC(=O)CCN2CCN(c3ccccc3)CC2)c1	0%	3%	30*	8%	-7%	-53*
Nc1c(C(=O)Nc2ccccc2)sc2nc3c(c(-c4ccco4)c12)CCC3	-7%	?	7	?	1%	-60*
COc1cccc(Nc2c(Nc3cccc(OC)c3)c(=O)c2=O)c1	-2%	-1%	-35	1%	-2%	-68*
COc1cc2c(cc1OC)C(c1cccc([N+](=O)[O-])c1)NC(=O)C2 (stereo unspecified)	-2%	2%	1	5%	-5%	4
CC(=O)N(C1=C(N)C(=O)c2ccccc2C1=O)C(C)C	-1%	2%	1	20%	-9%	2
Cc1ccc(NS(=O)(=O)c2cccc(C(=O)NCC3CCCO3)c2)cc1 (stereo unspecified)	-1%	5%	-1	-15%	-4%	2
Cc1ccc2onc(CNC(=O)N(C)Cc3ccccc3)c2c1	/	/	7	/	/	/
CC1(C)CC2C1CCC1(O)CC2(C)CCC1N(O)c1ccc(C(=O)NCCO)cn1 (stereo unspecified)	0%	-3%	40*	-2%	0%	30
Clc1ccccc1CNCc1ccncc1	-3%	-1%	2	-4%	-4%	14
COc1ccc(N2CCN(CCCNC(=O)C3(S(=O)(=O)c4ccc(Cl)cc4)CC3)CC2)cc1	-2%	-3%	3	11%	-1%	2
Cc1ccc(S(=O)(=O)Nc2ccccc2C=NNC(=O)c2ccncc2)cc1	/	/	-3	/	/	7
O=C(O)c1ccc(NC2=C/C(=N/S(=O)(=O)c3ccccc3)c3ccccc3C2=O)cc1	-15%	-2%	-20	11%	-1%	-92*
COc1ccccc1N1CCN(Cc2nc(-c3ccc(F)cc3)oc2C)CC1	-1%	-3%	-3	-9%	-5%	-115*
O=C(NC1CCCCC1)Sc1ccc(Cl)cc1	-1%	0%	0	3%	-3%	-91*
CCOc1ccccc1CN1CCN(Cc2cn(C)nc2-c2ccccc2)CC1CCO (stereo unspecified)	0%	2%	-9	14%	-4%	-8
Cc1ccc(CN2CCN(/N=C/c3ccccc3)CC2)cc1	2%	1%	-14	1%	1%	-16
CCN(CC)c1ccc(-n2cc3c(=O)n(C)c(=O)n(C)c3c2)cc1	-11%	-3%	-4	25%	-1%	-55*
Cc1ccc2cc3cc(C(=O)NCCCN4CCCCCC4)oc3nc2c1	-6%	-1%	-11	1%	-12%	-75*
Nc1ncc(S(=O)(=O)NCc2ccc(F)cc2)cn1	/	/	7	/	/	/
CCOC(=O)N1CCN(C(=O)COC(=O)c2ccc([N+](=O)[O-])cc2Cl)CC1	0%	-1%	4	-2%	2%	6
CCn1c(/C=C/c2c(C)n(CC)c3ccccc23)nc2ccccc2c1=O	0%	?	35*	?	-5%	57
Cc1ccccc1NC(NC(=O)OCCn1c([N+](=O)[O-])cnc1C)C(Cl)(Cl)Cl (stereo unspecified)	-13%	-2%	-5	0%	-2%	-63*
SMILES	MmCpn inh	Rango-impB inh	D3 ag	Rango release inh	TSG101-PTAP inh	DRD3 antagonist
O=C(CSc1nnc(C2CC2)n1-c1ccccc1)NCCc1ccccc1	-2%	-3%	-3	-1%	-1%	-60*
C/C=C/c1ccc(OCCCNC2CCCC2)c(OC)c1	2%	8%	0	-1%	0%	-61*
C(=N\Nc1nc(N2CCCCCC2)nc(N2CCCCCC2)n1)/c1ccccc1	1%	-1%	5	-14%	-9%	87
O=C1CCC[C@@H]2C[C@@]3(C[C@@H]4CCN1[C@H]24)Nc1cc(Cl)ccc1NC3=NC1CCCCC1	/	?	-40	10%	-6%	-78*
COC(=O)C1=CN(Cc2ccccc2)C=C(C(=O)OC)C1c1ccc(O)c(OC)c1	-4%	?	-4	2%	-9%	-12
COc1cccc(C(=O)c2cn(CC(=O)NCc3ccccc3)c3nc(C)ccc3c2=O)c1	/	/	-3	/	/	/
COc1ccc(C(=O)NCC(C)(c2ccccc2)c2ccccc2)cc1S(=O)(=O)N1CCOCC1	/	1%	-9	-4%	1%	-17
Nc1ncnc2c1ncn2[C@@H]1O[C@H](CNC(=O)[C@@H]2CCN2)[C@@H](O)[C@H]1O	5%	0%	0	-17%	-1%	0
Cc1ccc(C(C)C)cc1OCC(=O)NC1CCCCCCC1	0%	-1%	-5	-14%	-3%	-15
Cc1ccc(N2CC(NC(=O)c3ccc(Br)o3)CC2=O)cc1C (stereo unspecified)	/	/	2	/	/	/
CCCSc1ncc(Cl)c(C(=O)Nc2c(C(=O)c3ccc(C)cc3)oc3ccccc23)n1	/	/	3	/	/	/
Cc1ccc(SC(C)C(=O)NCc2ccncc2)cc1 (stereo unspecified)	1%	2%	-7	-2%	0%	-59*
CCOc1ccc(Nc2sc(C(=O)c3cccc(OC)c3)c(N)c2S(=O)(=O)c2ccccc2)cc1	/	/	-5	/	/	/
Cc1onc(-c2ccccc2)c1C(=O)NCc1ccc2c(c1)OCO2	2%	-4%	6	-17%	-2%	8
CC1(C)C[C@H](O)[C@]2(CO)CC[C@]3(C)C(=CCC4[C@@]5(C)CC[C@H](O)C(C)(C)C5CC[C@]43C)[C@@H]2C1 (stereo partly specified)	0%	?	8	-9%	-1%	32
O=C(NCc1ccc2c(c1)OCO2)c1ccc(Br)cc1	0%	-1%	47*	5%	-5%	-15
Cn1c(=O)c(C(=O)CCl)c(N)n(CC2CC2)c1=O	-1%	0%	35*	11%	2%	0
Cc1ccc(S(=O)(=O)c2nc(-c3ccccc3Cl)oc2NCCCN2CCOCC2)cc1	1%	3%	-11	3%	-4%	-53*
CSc1nc(-c2ccccc2)nc(N2CCCC2)c1C(C)=O	/	1%	3	4%	0%	13
O=[N+]([O-])c1ccccc1C1Nc2cccc3cccc(c23)N1	1%	-3%	-20	-9%	-5%	-104*
